NPSR antagonist: qHTS Assay for Antagonists of the Neuropeptide S Receptor: cAMP Signal Transduction. Q6W5P4. CHO-NPSR cells, cAMP TR-FRET, antagonist mode. Potency, µM (top dose mostly 38.3 µM), inactives show at the top dose activity change, negative = inhibition, actives largely listed as inhibitors. hit rate 1% among 220,000. AID 1461, 2008; further: potency means the concentration at half of the fitted maximal effect; nearly all actives have a fitted effect of over 50% in size
ALOX12 inhib: qHTS Assay for Inhibitors of 12-hLO (12-human lipoxygenase); Potency, µM (titrated, usually from 57.1 µM), for the others: top-dose activity change, negative = inhibition, usual class: inhibitors; Polyunsaturated fatty acid lipoxygenase ALOX12 (Homo sapiens), P18054; AID 1452, 2008; purified 12-hLO, xylenol orange hydroperoxide absorbance; hit rate 0.12% among 150,000; further: potency means the concentration at half of the fitted maximal effect; nearly all actives have a fitted effect of over 55% in size
Target sequence (P18054 whole entry, looked up): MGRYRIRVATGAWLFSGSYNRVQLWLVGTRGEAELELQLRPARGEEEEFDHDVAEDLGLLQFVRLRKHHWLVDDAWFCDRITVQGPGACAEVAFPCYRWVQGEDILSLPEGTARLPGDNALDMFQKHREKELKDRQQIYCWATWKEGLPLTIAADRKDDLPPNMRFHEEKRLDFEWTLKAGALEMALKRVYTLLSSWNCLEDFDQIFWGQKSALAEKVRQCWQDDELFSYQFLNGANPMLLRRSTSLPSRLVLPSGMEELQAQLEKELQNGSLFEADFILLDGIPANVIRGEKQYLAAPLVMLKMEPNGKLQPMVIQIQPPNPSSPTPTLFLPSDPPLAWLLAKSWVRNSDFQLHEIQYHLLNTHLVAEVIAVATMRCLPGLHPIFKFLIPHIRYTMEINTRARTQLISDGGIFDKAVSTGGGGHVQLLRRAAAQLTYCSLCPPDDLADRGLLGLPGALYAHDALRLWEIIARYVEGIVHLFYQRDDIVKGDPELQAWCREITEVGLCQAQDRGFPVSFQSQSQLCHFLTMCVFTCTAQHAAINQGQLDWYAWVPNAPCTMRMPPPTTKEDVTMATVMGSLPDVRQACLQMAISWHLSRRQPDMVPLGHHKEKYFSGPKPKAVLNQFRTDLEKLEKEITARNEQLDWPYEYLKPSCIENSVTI
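Xylenol orange chromogenic assay: hydroperoxide from 12hLO oxidises Fe(II), giving red-shifted Fe(III)-XO absorbance. Conditions: 150 nM enzyme, 40 uM arachidonic acid, 25 mM Hepes pH 7.0, 0.01% Triton X-100, 30 min, room temperature.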
IMPase cell inh: qHTS Assay for Identifying the Cell-Membrane Permeable IMPase Inhibitors | inhibition (IP1 accumulation), % at 46.1 µM | 120,000 tested, under 10 active | Inositol monophosphatase 1 (Rattus norvegicus), P97697 | CHO-M1 cells, IP1 accumulation, HTRF TR-FRET ratio; active means well fitted curve in the direction sought with a large enough effect in the signal ratio, not every such curve was filed as active; inconclusive means small, poorly fitted or top-dose-only effect, or a change in a side signal; inactive means no such curve, though single readings can be large or run the other way; the % refers to the signal ratio;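 further: cells stimulated with carbachol in lithium chloride buffer; plate controls were DMSO basal wells for no effect and reference inhibitor wells for full effect; higher means more IMPase inhibition seen as more IP1 and lower FRET ratio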
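Seeded CHO-M1 cells were dosed with compound at up to 46 uM, stimulated with carbachol for 30 min, then lysed in IP-One detection reagents. Higher IP1 lowers the TR-FRET signal.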
HPGD block: qHTS Assay for Inhibitors of HPGD (15-Hydroxyprostaglandin Dehydrogenase) | 15-hydroxyprostaglandin dehydrogenase [NAD(+)] (Homo sapiens), P15428 | purified HPGD, NADH fluorescence kinetic, PGE2 substrate | Potency, µM, inactives show at the top dose activity change, negative = inhibition, most hits filed as inhibitors | hit rate 4.3% among 150,000; active means well fitted inhibition curve with a large enough effect, not every such curve was filed as active; inconclusive means small, poorly fitted or top-dose-only effect, or another doubt; inactive means no such curve, though single readings can be large or run the other way; further: potency means the concentration at half of the fitted maximal effect
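NADH formation kinetics: reaction with 30 uM PGE2 and 1 mM NAD+ (final), 20 nM enzyme, Tris-HCl pH 8 with Tween 20, after 15 min compound preincubation at room temperature. Fluorescence change, last versus first of five reads.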
IMPase Li inh: qHTS Assay for Identifying the Cell-Membrane Permeable IMPase Inhibitors: Potentiation with Lithium | Potency, µM (doses to about 59.4 µM), for the others: top-dose activity, negative = IMPase inhibition, actives largely listed as inhibitors | CHO-M1 cells, IP1 TR-FRET (IP-One), carbachol + lithium | hit rate 0.35% among 210,000;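 further: IP1 builds up when IMPase is blocked and the TR-FRET signal falls; potency means the concentration at half of the fitted maximal effect; plate controls were basal vehicle for no effect and high inhibitor control for full effect; nearly all actives have a fitted effect of over 50% in size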
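Test compounds were applied to CHO-M1 cells previously cultured for 16–30 h at 2000 per well. A small lithium amount accompanied them; after 30 min at 37C, IP1 was quantified by TR-FRET.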
ALDH1A1 block: qHTS Assay for Inhibitors of Aldehyde Dehydrogenase 1 (ALDH1A1) | Aldehyde dehydrogenase 1A1 (Homo sapiens), P00352 | Purified ALDH1A1, NADH fluorescence, propionaldehyde substrate | Potency, µM (titrated, usually from 75.3 µM), inactives show top-dose activity, negative = inhibition, usual class: inhibitors | hit rate 7.3% among 220,000 | AID 1030, 2008; active means well fitted inhibition curve with a large enough effect, not every such curve was filed as active; inconclusive means small, poorly fitted or top-dose-only effect, or another doubt; inactive means no such curve, though single readings can be large or run the other way;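 further: potency means the concentration at half of the fitted maximal effect; plate controls were no enzyme wells and a reference inhibitor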
Numbers without * were called inactive; ? = inconclusive; / = not tested or not shown; [ ] = remark or other dose. Most compounds without a hit are left out; they make up all but 8.9% or so of the library. Unless noted, the call rests on the fitted dose curve; in most records, active means well fitted curve in the direction sought with a large enough effect; inconclusive means small, poorly fitted or top-dose-only effect, or another doubt; inactive means no such curve, though single readings can be large; an effect the other way counts as inactive or inconclusive. Unless noted, on the % scale 0 is the no-effect control and ±100 the full control effect.

SMILES | NPSR antagonist | ALOX12 inhib | IMPase cell inh | HPGD block | IMPase Li inh | ALDH1A1 block
CC(=O)c1cccc(NC(=O)c2cnn3ccccc23)c1 | 2%[46.1 µM] | 9% | -2 | -30% | -3%[38.3 µM] | -18%
CCc1ccccc1NC(=O)/C(C#N)=C/c1ccc(Sc2ccccc2)o1 | -42% | -1% | / | -11% | 8% | -5%
COC(=O)c1c(NC(=O)COc2ccc(Cl)cc2)sc(C)c1C | / | / | -1 | / | / | /
Cc1onc(-c2ccccc2)c1C(=O)N1CCCN(C(=O)c2c(-c3ccccc3)noc2C)CC1 | -21%[46.1 µM] | -1% | 11 | -11% | 29%[38.3 µM] | -1%
N#Cc1nc(COc2ccc(Cl)cc2)oc1NCc1ccc2c(c1)OCO2 | ? | -20% | 15 | ? | 17%[38.3 µM] | -5%
CC(C)c1ccc(N(C(=O)c2csnn2)C(C(=O)NC(C)(C)C)c2ccncc2)cc1 (stereo not drawn) | -9%[46.1 µM] | 3% | 8 | -13% | 7%[38.3 µM] | 2.2µM*
CC(C)CN1C(=O)c2ccc(NC(=O)c3cccs3)cc2C1=O | -16%[46.1 µM] | 7% | 3 | ? | 11%[38.3 µM] | ?
COc1ccccc1CN1C(=O)CCC1(C)C(=O)NCc1cccnc1 (stereo not drawn) | 12%[46.1 µM] | -8% | 2 | -7% | -13%[38.3 µM] | ?
Cc1ccccc1S(=O)(=O)c1c(C)cc(C)n(CC(C)C)c1=O | -23%[46.1 µM] | -3% | 15 | -4% | -8%[38.3 µM] | 7.9µM*
O=C(/C=C/c1ccco1)NC(=S)Nc1ccc(Cl)cn1 | -11%[46.1 µM] | ? | 4 | -26% | 12%[38.3 µM] | 10µM*
COC(=O)[C@@H]1C[C@@]2(O)[C@H](O)[C@H](O)[C@H](O)C[C@H]2N1Cc1ccc(N2CCOCC2)cc1 | / | 4% | / | -21% | -5% | ?
CC(C)NC(=O)COC(=O)c1cc(Br)ccc1Cl | -3% | 2% | 3 | 22µM* | 0% | -5%
CC(OC(=O)c1ccc(Cl)c(S(=O)(=O)N2CCc3ccccc32)c1)C(=O)Nc1ncc(Cl)cc1Cl (stereo not drawn) | -21% | 4% | 1 | -15% | -2% | 25µM*
Cc1c(NC(=S)NC(C)(C)C)c(=O)n(-c2ccccc2)n1C | 3% | / | / | / | 9% | -3%
CC(C)CSc1n[nH]c(N)n1 | 20% | / | / | / | 2% | 8%
O=C(Nc1cccc(Oc2c(F)c(F)c(F)c(F)c2F)c1)N1C[C@@H]2C[C@@H](C1)c1cccc(=O)n1C2 | -7%[46.1 µM] | -7% | 9 | / | / | 3%
CCOc1ccc(C(=O)Nc2nnc(C(C)C)s2)cc1OCC | -8%[46.1 µM] | 3% | 0 | 28µM* | 22%[38.3 µM] | 25µM*
O=C(c1ccc(CS(=O)(=O)c2ccc(Br)cc2)o1)N1CCOCC1 | 2%[46.1 µM] | -3% | -4 | -11% | -4%[38.3 µM] | 11%
CC(=O)OC1CC2C(C)(C)C(=O)C3OC3[C@]2(C)C2CC[C@@]3(C)C(c4ccoc4)OC(=O)C4OC43[C@]12C (stereo partly drawn) | / | -2% | / | 0% | 9% | -3%
O=C1CC(c2ccc(F)cc2)Cc2nc(N3CCOCC3)ncc21 (stereo not drawn) | -20%[46.1 µM] | 3% | 8 | -21% | 24%[38.3 µM] | 28µM*
CCC(NC(=O)CCl)c1ccc(C)cc1 (stereo not drawn) | 12% | / | / | / | 10% | 8.9µM*
CC[C@@H](C)[C@H](NC(=O)OC(C)(C)C)c1nnc(S(=O)(=O)Cc2cc(C)ccc2C)o1 | 10µM* | -2% | 18 | / | / | 4%
CN(C)CCCn1c(SCC(=O)Nc2sc3c(c2C#N)CCCC3)nnc1-c1ccncc1 | -2%[46.1 µM] | -8% | 6 | 6% | 23%[38.3 µM] | 7.1µM*
O=[N+]([O-])/C=C/c1cn(Cc2ccccc2)c2ccccc12 | 10µM* | -7% | 23 | -25% | 23%[38.3 µM] | 16µM*
COc1ccc(CN(C)CC(=O)Nc2ccccc2-c2ccccc2)c(OC)c1 | -56% | / | / | / | 16% | 2.8µM*
SMILES | NPSR antagonist | ALOX12 inhib | IMPase cell inh | HPGD block | IMPase Li inh | ALDH1A1 block
C=C(C)CNC(=S)Nc1sc2c(c1C(=O)OCC)CC(C)(C)OC2 | -19%[46.1 µM] | -15% | -22 | / | / | 13µM*
Cc1ccc(C)c(NC(=O)c2sc(Cl)nc2C)c1 | -6% | 0% | / | -13% | -1% | -9%
CN(C)C(=O)c1cccn(Cc2ccc(C(F)(F)F)cc2)c1=O | 16% | / | / | / | 6% | -5%
COc1ccc(CS(=O)(=O)/C(Cl)=C(/Cl)C(=O)Nc2ccc(OC)nc2)cc1 | 6.3µM* | -11% | 14 | -9% | 11%[38.3 µM] | 1.6µM*
CCN(CC)c1ccc(/C=N/NS(=O)(=O)c2ccc(C)c([N+](=O)[O-])c2)cc1 | -3%[46.1 µM] | -7% | 2 | / | / | 20µM*
CCSC1=C(C#N)C(c2ccccc2Cl)C(C(=O)c2cccs2)C(O)(C(F)(F)F)N1 (stereo not drawn) | -24%[46.1 µM] | -13% | -5[1.84 µM] | -14% | 45%[38.3 µM] | 11µM*
Cc1ccc(NC(=O)c2c(C)nn(-c3ccccc3)c2Cl)cc1 | -8%[46.1 µM] | -9% | 5 | 14µM* | 2% | 2%
ClC1(Cl)CC1CSc1nc2ccccc2[nH]1 (stereo not drawn) | -1% | / | / | / | 1% | 17%
Cc1cccc2nc(-c3ccco3)c(Nc3ccc4c(c3)OCO4)n12 | -46% | / | / | / | 0% | ?
CCOC(=O)c1ccc(N2C(=O)CC(NC3CCN(C(=O)c4cccc(Cl)c4)CC3)C2=O)cc1 (stereo not drawn) | -22%[46.1 µM] | -1% | -2 | -8% | 19%[38.3 µM] | 13µM*
COc1cccc(CN2CCCC(C(=O)c3ccc4c(c3)OCO4)C2)c1O (stereo not drawn) | 15% | / | / | / | 31% | 4%

Screening data as filed in PubChem BioAssay.
